# Assay outcomes: PubChem BioAssay, National Center for Advancing Translational Sciences (NCATS)
# DT40 TDP1 no CPT: qHTS for Inhibitors of human tyrosyl-DNA phosphodiesterase 1 (TDP1): qHTS in cells in absence of CPT; DT40 Tdp1-/- hTDP1 cells, no CPT, ATP luminescence, 48 h; Potency, µM (top dose mostly 46.2 µM), for the others: top-dose activity change, negative = growth inhibition, most hits filed as inhibitors; 420,000 tested, 15% active; AID 686978, 2013; further: potency means the concentration at half of the fitted maximal effect; nearly all actives have a fitted effect of over 55% in size
#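 Growth of hTDP1-complemented DT40 Tdp1-knockout cells is measured by ATP luminescence after at least 48 hr compound exposure at 37 °C, with DMSO substituting for the 20 nM CPT used in the parallel screen.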
# RORg inh: qHTS for inhibitors of ROR gamma transcriptional activity; Drosophila S2 Gal4-RORgamma UAS-luciferase reporter, 20 h; Potency, µM (titrated, usually from 53.6 µM), for inactives: top-dose activity change, negative = inhibition, actives largely listed as inhibitors; 310,000 tested, 5.4% active; AID 2551, 2010; further: potency means the concentration at half of the fitted maximal effect; nearly all actives have a fitted effect of over 60% in size
# Target sequence (P51450 whole entry, looked up, the tested form may be a part): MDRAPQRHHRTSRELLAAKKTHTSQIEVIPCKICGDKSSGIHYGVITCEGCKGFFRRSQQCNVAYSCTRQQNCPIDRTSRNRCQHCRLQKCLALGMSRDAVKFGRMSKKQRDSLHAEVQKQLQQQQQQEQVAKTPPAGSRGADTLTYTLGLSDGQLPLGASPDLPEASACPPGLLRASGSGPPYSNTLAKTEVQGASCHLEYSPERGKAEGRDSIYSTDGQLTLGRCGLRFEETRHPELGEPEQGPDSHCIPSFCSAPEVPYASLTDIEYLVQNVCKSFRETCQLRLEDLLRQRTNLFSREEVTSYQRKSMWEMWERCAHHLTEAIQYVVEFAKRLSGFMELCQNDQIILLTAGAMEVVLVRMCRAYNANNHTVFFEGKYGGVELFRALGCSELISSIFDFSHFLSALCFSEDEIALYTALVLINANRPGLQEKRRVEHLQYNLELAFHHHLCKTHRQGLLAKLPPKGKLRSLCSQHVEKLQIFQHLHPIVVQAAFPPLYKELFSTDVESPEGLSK
#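 Read-out: Photinus luciferase luminescence; inhibitors lower reporter signal. Insect Schneider cells with Gal4-ROR gamma fusion under metallothionein promoter, UAS reporter; 700 uM final copper sulfate induction, 20 hr, ambient temperature.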
# DT40 TDP1 CPT: qHTS for Inhibitors of human tyrosyl-DNA phosphodiesterase 1 (TDP1): qHTS in cells in presence of CPT | chicken DT40 Tdp1-/-;hTDP1 cells + 20 nM CPT, ATP luminescence, 48 h | Potency, µM (doses to about 46.2 µM), without a hit: at the top dose activity change, negative = growth inhibition, hits mostly inhibitors | 420,000 tested, 12% active | AID 686979, 2013; further: potency means the concentration at half of the fitted maximal effect; nearly all actives have a fitted effect of over 55% in size
#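 Chicken DT40 Tdp1-/- cells stably complemented with human TDP1 were seeded at 400 cells/well in medium containing 20 nM camptothecin, exposed to pin-transferred compounds, and grown at 37 °C for at least 48 hr. Viability was read as ATP luminescence.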
# Gal4-VP16 FLuc: VP16 counterscreen qHTS for inhibitors of ROR gamma transcriptional activity | Drosophila S2 Gal4-VP16 UAS-luciferase, luminescence, 20 h | Potency, µM (series often up to 53.6 µM), for the others: at the highest dose activity, negative = inhibition, most hits filed as inhibitors | 310,000 tested, 3.5% active | AID 2546, 2010;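 further: Gal4-VP16 expression switched on by copper sulfate through the metallothionein promoter; potency means the concentration at half of the fitted maximal effect; nearly all actives have a fitted effect of over 50% in size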
# IL-1B inflam inh: qHTS for Inhibitors of Inflammasome Signaling: IL-1-beta AlphaLISA Primary Screen; THP-1 LPS/ATP IL-1B secretion, AlphaLISA, 16 h; stronger effect = lower value; activity change, % at 57.5 µM; 360,000 tested, 4.7% active; in the data active means activity change below about -50%; inconclusive means mostly about -30% to -49%
#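 Secreted IL-1B measured by AlphaLISA bead assay after 16 h compound exposure of THP-1 cells; compounds (final up to 57.5 uM) added 1 h before LPS (250 ng/mL) and ATP (1.25 mM) stimulation; lower signal means less secretion.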
# ELG1 repair inh: qHTS screen for small molecules that inhibit ELG1-dependent DNA repair in human embryonic kidney (HEK293T) cells expressing luciferase-tagged ELG1; HEK293T ELG1-luciferase reporter, luminescence, 16 h; DNA damage induced by 5-fluorouridine; Potency, µM (doses to about 46.1 µM), without a hit: at the top dose activity change, negative = inhibition, most hits filed as inhibitors; 330,000 tested, 2.3% active; AID 504467, 2011; further: potency means the concentration at half of the fitted maximal effect; nearly all actives have a fitted effect of over 55% in size
#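 Cells (2,000 per well) received 5-fluorouridine plus test compound or DMSO and were incubated 16 hr at 37 °C, 5% CO2. Luciferase activity was read by luminescence 30 min after ONE-Glo addition; signal suppression marked inhibition of damage-induced ELG1 function.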
# Numbers without * were called inactive; u = inconclusive; x = no result shown; [ ] = another dose, or the depositor's remark. Sampled rows, rich in hits. Any-hit rate of the full collection: about 21%. Unless noted, the call rests on the fitted dose curve; in most records, active means well fitted curve in the direction sought with a large enough effect; inconclusive means small, poorly fitted or top-dose-only effect, or another doubt; inactive means no such curve, though single readings can be large; an effect the other way counts as inactive or inconclusive. On the % scale 0 is the no-effect control and ±100 the full control effect.
SMILES,DT40 TDP1 no CPT,RORg inh,DT40 TDP1 CPT,Gal4-VP16 FLuc,IL-1B inflam inh,ELG1 repair inh
Cc1cc(C)c(NC(=O)CNC(=O)CSc2nnc(N)s2)c(C)c1,-12%,x,19%,x,9,17%
CN(C)S(=O)(=O)N1CCN(S(=O)(=O)c2ccc(F)cc2)CC1,-5%,-4%,-14%,-3%,-2,0%
COc1cc(/C=N/NC(=O)c2cnn3c(C)cc(-c4ccccc4)nc23)ccc1O,16µM*,-2%,23µM*,-11%,-57*,u
O=c1oc2ccccc2cc1-c1csc(Cc2nc(-c3ccc(Br)cc3)cs2)n1,16µM*,46%,u,1%[0.365 µM],-1,-11%
Cc1cccc(/C=C2\Sc3ccc(C(=O)N4CCOCC4)cc3N(C)C2=O)c1,u,-7%,u,-1%,-9,-15%
COCCn1c(SCc2ccc(Cl)cc2)nc2c1c(=O)[nH]c(=O)n2C,u,x,8%,x,16,x
N#C/C(=C(\O)Cc1ccccc1)c1nc2ccccc2[nH]1,u,2.8µM*,u,u,0,u
Cc1c2c(nc3ccccc13)CCC(C)C2 (stereo not drawn),-21%,11µM*,16%,-23%,6,4%
CC1CCN(c2ccc(S(=O)(=O)N3CCC(C)CC3)cc2N)CC1,16µM*,u,21µM*,u,17,u
CC1c2cc3c(cc2CCN1C(=O)c1cccc(Cl)c1)OCCCO3 (stereo not drawn),6.5µM*,-31%,7.3µM*,0%,20,u
COc1ccc(N(C(=O)/C=C/c2ccc(OC)c(OC)c2)C2=CC3CCC(C2)N3C)cc1 (stereo not drawn),3%,-19%,0%,7%,-26,-1%
CC(=O)N(C(C)=O)c1ncnc2c1c(-c1ccc(Cl)cc1)nn2C(C)(C)C,18µM*,11µM*,u,-25%,-83*,-4%
OCCN1CCN(c2ncnc3c2ncn3[C@H]2CN(Cc3ccc(Cl)cc3)C[C@@H](CO)O2)CC1,-29%,x,u,x,16,x
CCOC(=O)Cn1c(=O)cc(C(F)(F)C(F)(F)F)c2c(C)nn(CC)c21,u,x,-29%,x,x,x
Cc1ccc2c(NC(=O)c3ccco3)cccc2n1,21%,x,2%,x,8,13%
CC(C)CC(COCc1cccc(Cl)c1)N1CCN(C(=O)c2ccc(C(F)(F)F)cc2)CCC1=O (stereo not drawn),16µM*,u,u,u,u,u
O=C(NCc1ccc(F)cc1)c1cc(C2CCCCN2C(=O)c2ccc(Cl)cc2)on1 (stereo not drawn),15µM*,x,u,x,0,x
Cc1ccc(C23CC4CC(CC(C(=O)NC(C)C)(C4)C2)C3)cc1,26µM*,38%,u,-4%,-20,-7%
COc1ccccc1-c1nn2c(=O)cc(CN3CCN(C(=O)/C=C/c4ccccc4)CC3)nc2s1,23µM*,x,u,x,x,x
Cn1c(SCC(=O)NNC(=O)Cc2ccccc2)nc2ccccc2c1=O,13µM*,9%,21µM*,-11%,-11,9%
CC(=O)Nc1cccc(NC(=O)CSc2nc(C3CC3)nc3ccccc23)c1,7.3µM*,5%,4.1µM*,7%,-79*,18µM*
CCC1=NN(C(=O)c2ccc(Br)cc2)C(O)(c2ccc(C)cc2)C1 (stereo not drawn),5.2µM*,13µM*,5.2µM*,11µM*,-7,1%
CC1O[C@@H](OC2C(O)C(O)C(CO)O[C@H]2OC2C[C@]3(C)C(CC(O)C4[C@@H]([C@]5(C)CC[C@@H](C(C)(C)O)O5)CC[C@]43C)[C@@]3(C)CCC(O)C(C)(C)C23)C(O)C(O)C1O (stereo partly drawn),8%,x,-1%,x,20,9%
O=C(c1ccc(O)cc1)c1ccc(C(=O)c2ccc(O)cc2)cc1,u,u,-28%,u,0,u
O=C(CCN1CCCCC1)N1CCc2c([nH]c3ccccc23)C1c1cccnc1 (stereo not drawn),-8%,x,-6%,x,u,x
SMILES,DT40 TDP1 no CPT,RORg inh,DT40 TDP1 CPT,Gal4-VP16 FLuc,IL-1B inflam inh,ELG1 repair inh
Cc1ccc(C(=O)Nc2nc3ccccc3c(=O)s2)cc1,18µM*,14µM*,18µM*,u,-94*,u
CC(=O)Nc1cccc(NC(=O)CSc2nc(=O)n3cccc(C)c3n2)c1,2%,x,-8%,x,-5,16%
O=C(Cc1ccc2c(c1)OCCO2)c1c(O)cc(O)cc1O,-10%,41%,-11%,26%,-1,u
O=C(O)c1ccc(/C=N/NC(=O)C(O)(c2ccccc2)c2ccccc2)cc1,-8%,x,-2%,x,-8,11%
CCc1cc(=O)oc2cc(C)cc(OCC(=O)N3CCC(C(=O)O)CC3)c12,-2%,-9%,7%,-3%,4,9%
Cc1c(C(=O)NCCc2ccccc2)oc2ccc(S(=O)(=O)N3CCOCC3)cc12,u,48%,-24%,1%[0.365 µM],-4,u
O=[N+]([O-])c1cccc(COc2ccc(CN3CCOCC3)cc2)c1,16µM*,x,u,x,-17,x
CCOc1ccccc1CNC(=O)Cc1ccc(NC(=O)N2CCCCc3ccccc32)cc1,9.2µM*,x,12µM*,x,x,x
CN(C)S(=O)(=O)c1cccc(NC(=S)Nc2ccc3cn[nH]c3c2)c1,u,6%,-27%,-13%,u,-5%
Cc1cc(C)c(CN2CCN(C(=O)Cn3cnc4c(NCc5ccccc5)ncnc43)CC2)c(C)c1,1.8µM*,x,5.8µM*,x,u,1µM*
Cc1ccsc1/C=N/Nc1nc(=O)[nH]nc1C,15µM*,5.6µM*,21µM*,10µM*,8,u
O=C(NCc1ccco1)c1cc2n(n1)C(C(F)(F)F)CC(c1ccc(Cl)c(Cl)c1)N2 (stereo not drawn),u,-15%,u,-17%,3,-3%
COCc1cc(N2CCOCC2)nc(-c2ccccc2)n1,u,10%,23µM*,2%,u,3%
CC1(C)N=C(N)N=C(N)N1c1cc(Cl)ccc1Cl,u,x,-11%,x,-19,x
O=C(Nc1ccc(N2CCN(C(=O)c3ccco3)CC2)cc1)C(c1ccccc1)c1ccccc1,16µM*,-4%,21µM*,-6%,10,u
